Experimental data as given in PubChem BioAssay AID1159580 (chemical genetic matrix, 2015).
About 2,000 (36%) of roughly 5,500 compounds were called active. Roughly 18% stayed inconclusive and do not appear here. The list shows a part of the results. Values without a mark were called inactive. No stated cut-off is given here; in the data, active means normalized growth mostly below about 0.91 (no sharp cut-off); inconclusive means no clear call, values can overlap the other calls; inactive means mostly above about 0.92.

Experiment: chemical genetic growth profiling, strain panel (AID 1159580);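 further: tested at 20 µM; growth read once vehicle control cultures reached saturation at 30 °C; 1 = growth at the plate median or of vehicle wells; lower values mean less growth of the strain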
Conditions: S. cerevisiae deletion strains, growth OD
[1] = locus YAL040C, strain CLN3, active compounds read low
[2] = locus YCL061C, strain MRC1 (second series), active compounds read low
[3] = locus YDR363W, strain ESC2, active compounds read low
[4] = locus YER002W, strain NOP16, active compounds read low
[5] = locus YGR078C, strain PAC10, active compounds read low
[6] = locus YJR075W, strain HOC1, active compounds read low
[7] = locus YMR263W, strain SAP30, active compounds read low
[8] = locus YMR307W, strain GAS1, active compounds read low
[9] = locus YNL175C, strain NOP13, active compounds read low
[10] = locus YNL197C, strain WHI3, active compounds read low
[11] = locus YNL224C, strain SQS1, active compounds read low
[12] = locus YNL322C, strain KRE1, active compounds read low
[13] = locus YOR083W, strain WHI5 (second series), active compounds read low
[14] = locus YPL055C, strain LGE1, active compounds read low
[15] = locus YPL241C, strain CIN2, active compounds read low
[16] = locus YAL013W, strain DEP1, active compounds read low
[17] = locus YDL101C, strain DUN1, active compounds read low
[18] = locus YDR150W, strain NUM1, active compounds read low
[19] = locus YHR030C, strain SLT2, active compounds read low
[20] = locus YNL153C, strain GIM3, active compounds read low

For `C[C@@H](N)Cc1cnc[nH]1`, which normalized growth [1] is on record?
Its normalized growth is 0.96.

What about the normalized growth [2] of the same molecule?
Its normalized growth is 1.01.

What about the normalized growth [3] of the same molecule?
Its normalized growth is 1.02.

And the normalized growth [4]?
Its normalized growth is 1.01.

What about the normalized growth [5] of the same molecule?
The normalized growth was 1.02.

And the normalized growth [6]?
The normalized growth was 1.02.

What about the normalized growth [7] of the same molecule?
Its normalized growth is 1.01.

What about the normalized growth [8] of the same molecule?
Its normalized growth is 1.02.

And the normalized growth (locus YNL128W, strain TEP1, active compounds read low)?
Its normalized growth is 1.01.

What about the normalized growth [9] of the same molecule?
Its normalized growth is 1.01.

What about the normalized growth [10] of the same molecule?
Its normalized growth is 1.02.

What about the normalized growth [11] of the same molecule?
The normalized growth was 1.02.

What about the normalized growth [12] of the same molecule?
Its normalized growth is 1.02.

And the normalized growth [13]?
The normalized growth was 1.04.

And the normalized growth [14]?
Its normalized growth is 1.03.

What about the normalized growth [15] of the same molecule?
The normalized growth was 1.01.

Which normalized growth [16] does the source give for `O=C(Nc1ccc(Br)cc1Cl)C(Cl)(Cl)Cl` here?
The normalized growth was 0.975.

And the normalized growth (locus YBR229C, strain ROT2, active compounds read low)?
The normalized growth was 0.964.

What about the normalized growth [17] of the same molecule?
The normalized growth was 0.996.

What about the normalized growth [18] of the same molecule?
Its normalized growth is 0.97.

And the normalized growth (locus YEL061C, strain CIN8, active compounds read low)?
The normalized growth was 0.945.

And the normalized growth [5]?
Its normalized growth is 0.943.

And the normalized growth [19]?
The normalized growth was 0.635 (active).

And the normalized growth (locus YHR087W, strain rtc3, active compounds read low)?
The normalized growth was 0.935.

What about the normalized growth (locus YJR043C, strain POL32, active compounds read low) of the same molecule?
The normalized growth was 0.957.

And the normalized growth [6]?
Its normalized growth is 0.888 (active).

And the normalized growth (locus YKL190W, strain CNB1, active compounds read low)?
Its normalized growth is 0.941.

And the normalized growth (locus YLR039C, strain RIC1, active compounds read low)?
Its normalized growth is 0.609 (active).

And the normalized growth (locus YLR058C, strain SHM2 (second series), active compounds read low)?
The normalized growth was 0.94.

And the normalized growth (locus YLR085C, strain ARP6, active compounds read low)?
The normalized growth was 0.782.

What about the normalized growth (locus YLR262C, strain YPT6, active compounds read low) of the same molecule?
The normalized growth was 0.635 (active).

And the normalized growth (locus YML094W, strain GIM5, active compounds read low)?
The normalized growth was 1.04.

What about the normalized growth (locus YMR219W, strain ESC1, active compounds read low) of the same molecule?
The normalized growth was 0.955.

What about the normalized growth [7] of the same molecule?
The normalized growth was 0.963.

And the normalized growth [8]?
The normalized growth was 0.56 (active).

What about the normalized growth [20] of the same molecule?
The normalized growth was 0.962.

And the normalized growth (locus YNL298W, strain CLA4 (second series), active compounds read low)?
Its normalized growth is 0.855.

What about the normalized growth [12] of the same molecule?
The normalized growth was 0.95.

What about the normalized growth (locus YNR030W, strain Alg12, active compounds read low) of the same molecule?
The normalized growth was 0.935.

What about the normalized growth (locus YOL006C, strain TOP1, active compounds read low) of the same molecule?
Its normalized growth is 0.681 (active).

What about the normalized growth [14] of the same molecule?
The normalized growth was 0.956.

And the normalized growth [15]?
The normalized growth was 1.02.

And the normalized growth (locus YPR135W, strain CTF4, active compounds read low)?
Its normalized growth is 0.64 (active).

Which normalized growth [16] does the source give for `C/C(O)=C(\C#N)C(=O)Nc1cc(Br)ccc1Br` here?
Its normalized growth is 0.98.

And the normalized growth [1]?
Its normalized growth is 1.01.

What about the normalized growth [2] of the same molecule?
Its normalized growth is 0.99.

What about the normalized growth [18] of the same molecule?
The normalized growth was 0.989.

And the normalized growth [3]?
The normalized growth was 1.05.

What about the normalized growth [4] of the same molecule?
The normalized growth was 1.

And the normalized growth [5]?
The normalized growth was 0.97.

What about the normalized growth (locus YGR229C, strain SMI1, active compounds read low) of the same molecule?
Its normalized growth is 1.01.

What about the normalized growth [6] of the same molecule?
Its normalized growth is 1.02.

And the normalized growth [7]?
Its normalized growth is 0.969.

What about the normalized growth [20] of the same molecule?
The normalized growth was 0.999.

What about the normalized growth [9] of the same molecule?
The normalized growth was 0.959.

What about the normalized growth [10] of the same molecule?
Its normalized growth is 0.961.

And the normalized growth [11]?
Its normalized growth is 0.967.

And the normalized growth [12]?
Its normalized growth is 0.983.

And the normalized growth [13]?
Its normalized growth is 0.972.

And the normalized growth [15]?
Its normalized growth is 0.98.

What does the source list for `O=C(Nc1ccccc1Sc1ccc([N+](=O)[O-])cc1[N+](=O)[O-])C(Cl)(Cl)Cl`?
normalized growth (locus YAR019C, strain CDC15, active compounds read low): 0.972; normalized growth (locus YBL105C, strain PKC1, active compounds read low): 0.972; normalized growth (locus YBR135W, strain CKS1, active compounds read low): 0.973; normalized growth (locus YBR136W, strain MEC1, active compounds read low): 0.97; normalized growth (locus YBR160W, strain CDC28, active compounds read low): 0.983; normalized growth (locus YDL017W, strain CDC7, active compounds read low): 0.975; normalized growth (locus YDL028C, strain MPS1, active compounds read low): 0.973; normalized growth [17]: 0.976; normalized growth (locus YDL108W, strain KIN28, active compounds read low): 0.958; normalized growth (locus YDL132W, strain cdc53, active compounds read low): 0.983; normalized growth (locus YDL214C, strain PRR2, active compounds read low): 0.987; normalized growth (locus YDR052C, strain DBF4, active compounds read low): 0.974; normalized growth (locus YDR054C, strain cdc34, active compounds read low): 0.971; normalized growth (locus YDR226W, strain ADK1, active compounds read low): 0.965; normalized growth (locus YDR477W, strain SNF1, active compounds read low): 0.977; normalized growth (locus YER123W, strain YCK3, active compounds read low): 0.986; normalized growth (locus YER133W, strain GLC7, active compounds read low): 0.969; normalized growth (locus YFL009W, strain cdc4, active compounds read low): 0.96; normalized growth (locus YFL029C, strain CAK1, active compounds read low): 0.973; normalized growth (locus YFR003C, strain YPI1, active compounds read low): 0.965; normalized growth (locus YFR019W, strain FAB1, active compounds read low): 0.984; normalized growth (locus YFR028C, strain CDC14, active compounds read low): 0.966; normalized growth (locus YGR040W, strain KSS1, active compounds read low): 0.975; normalized growth (locus YGR052W, strain FMP48, active compounds read low): 1.02; normalized growth (locus YGR092W, strain DBF2, active compounds read low): 0.985; normalized growth [19]: 1.02; normalized growth (locus YHR079C, strain IRE1, active compounds read low): 0.967; normalized growth (locus YHR082C, strain KSP1, active compounds read low): 1.06; normalized growth (locus YHR205W, strain SCH9, active compounds read low): 0.795; normalized growth (locus YIL147C, strain SLN1, active compounds read low): 0.972; normalized growth (locus YJL095W, strain BCK1, active compounds read low): 1.01; normalized growth (locus YJL128C, strain PBS2, active compounds read low): 0.92; normalized growth (locus YJL157C, strain FAR1, active compounds read low): 0.97; normalized growth (locus YJR016C, strain ILV3, active compounds read low): 0.971; normalized growth (locus YJR066W, strain TOR1 (second series), active compounds read low): 0.967; normalized growth (locus YJR066W, strain TOR1, active compounds read low): 1.1; normalized growth (locus YKL048C, strain ELM1, active compounds read low): 0.976; normalized growth (locus YKL067W, strain YNK1, active compounds read low): 0.982; normalized growth (locus YKL101W, strain HSL1, active compounds read low): 1; normalized growth (locus YKL193C, strain SDS22, active compounds read low): 0.965; normalized growth (locus YKL203C, strain TOR2, active compounds read low): 1.02; normalized growth (locus YLR113W, strain HOG1, active compounds read low): 1.04; normalized growth (locus YLR133W, strain CKI1, active compounds read low): 0.977; normalized growth (locus YLR403W, strain SFP1, active compounds read low): 0.873; normalized growth (locus YML070W, strain DAK1, active compounds read low): 0.998; normalized growth (locus YMR001C, strain CDC5, active compounds read low): 0.975; normalized growth (locus YMR205C, strain PFK2 (second series), active compounds read low): 0.973; normalized growth (locus YMR277W, strain FCP1, active compounds read low): 0.955; normalized growth (locus YNL006W, strain LST8, active compounds read low): 0.991; normalized growth (locus YNL020C, strain ARK1, active compounds read low): 0.994; normalized growth (locus YNL161W, strain CBK1, active compounds read low): 0.968; normalized growth (locus YNL183C, strain NPR1, active compounds read low): 1.1; normalized growth (locus YNL207W, strain RIO2, active compounds read low): 0.967; normalized growth (locus YNL222W, strain SSU72, active compounds read low): 0.976; normalized growth (locus YNL307C, strain MCK1 (second series), active compounds read low): 1; normalized growth (locus YOL078W, strain AVO1, active compounds read low): 0.978; normalized growth (locus YOL136C, strain PFK27, active compounds read low): 0.982; normalized growth (locus YOR061W, strain CKA2, active compounds read low): 0.98; normalized growth (locus YOR119C, strain RIO1, active compounds read low): 1.05; normalized growth (locus YOR231W, strain MKK1, active compounds read low): 1.08; normalized growth (locus YOR329C, strain SCD5, active compounds read low): 0.986; normalized growth (locus YPL031C, strain PHO85, active compounds read low): 0.959; normalized growth (locus YPL153C, strain RAD53, active compounds read low): 0.975; normalized growth (locus YPL204W, strain HRR25, active compounds read low): 0.966; normalized growth (locus YPL209C, strain IPL1, active compounds read low): 0.971; normalized growth (locus YPL256C, strain CLN2, active compounds read low): 0.996; normalized growth (locus YPR025C, strain CCL1, active compounds read low): 0.991; normalized growth (locus YPR106W, strain ISR1, active compounds read low): 0.952; normalized growth (locus YPR111W, strain DBF20, active compounds read low): 0.964; normalized growth (strain NNK1, active compounds read low): 0.972; normalized growth (strain TSCII, active compounds read low): 0.981
